The full data set covers some 7,900 targets. This sample favours those with a hit. About 0.6% of all pairs of compound and target were hits.
compound: Cc1cc(Nc2cc(N3CCN(C)CC3)nc(Sc3ccc(NC(=O)C4CC4)cc3)n2)n[nH]1 [tozasertib]; experiment: log2 fold change, soluble protein after heating vs DMSO (PISA); higher = thermal stabilisation; K562 cells, 10 uM, 30 min; active = over 0.2 and 3.5 SD of the protein, either way, in both replicates (recomputed)
How it was run: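 Quantification of soluble protein used TMTpro 16plex LC-MS/MS, with channel sums equalised. Samples were the supernatant after 21,000xg for 90 min of pooled aliquots from K562 cells (2×10^6 cells/mL) treated with 10 μM compound for 30 min, heated for 3 min over 48°C-58°C, and extracted in PBS with 0.5% NP-40 at 4°C. Values, from duplicates, describe thermal stability against control samples on a log2 fold-change scale.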

Chain of UniProt Q15054 (Q15054 whole entry, looked up): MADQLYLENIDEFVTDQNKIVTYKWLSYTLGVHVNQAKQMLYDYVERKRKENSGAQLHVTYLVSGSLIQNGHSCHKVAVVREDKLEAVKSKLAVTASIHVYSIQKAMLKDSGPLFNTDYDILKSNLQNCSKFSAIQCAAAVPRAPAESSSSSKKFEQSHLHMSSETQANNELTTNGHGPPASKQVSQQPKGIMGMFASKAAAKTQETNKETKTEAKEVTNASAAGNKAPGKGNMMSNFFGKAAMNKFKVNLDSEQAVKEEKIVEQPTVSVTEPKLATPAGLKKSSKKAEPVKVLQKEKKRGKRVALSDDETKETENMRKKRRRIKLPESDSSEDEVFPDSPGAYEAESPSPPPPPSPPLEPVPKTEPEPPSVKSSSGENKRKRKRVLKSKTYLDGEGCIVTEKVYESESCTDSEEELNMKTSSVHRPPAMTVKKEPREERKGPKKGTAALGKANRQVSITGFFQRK
Chain of UniProt O95453 (O95453 whole entry, looked up): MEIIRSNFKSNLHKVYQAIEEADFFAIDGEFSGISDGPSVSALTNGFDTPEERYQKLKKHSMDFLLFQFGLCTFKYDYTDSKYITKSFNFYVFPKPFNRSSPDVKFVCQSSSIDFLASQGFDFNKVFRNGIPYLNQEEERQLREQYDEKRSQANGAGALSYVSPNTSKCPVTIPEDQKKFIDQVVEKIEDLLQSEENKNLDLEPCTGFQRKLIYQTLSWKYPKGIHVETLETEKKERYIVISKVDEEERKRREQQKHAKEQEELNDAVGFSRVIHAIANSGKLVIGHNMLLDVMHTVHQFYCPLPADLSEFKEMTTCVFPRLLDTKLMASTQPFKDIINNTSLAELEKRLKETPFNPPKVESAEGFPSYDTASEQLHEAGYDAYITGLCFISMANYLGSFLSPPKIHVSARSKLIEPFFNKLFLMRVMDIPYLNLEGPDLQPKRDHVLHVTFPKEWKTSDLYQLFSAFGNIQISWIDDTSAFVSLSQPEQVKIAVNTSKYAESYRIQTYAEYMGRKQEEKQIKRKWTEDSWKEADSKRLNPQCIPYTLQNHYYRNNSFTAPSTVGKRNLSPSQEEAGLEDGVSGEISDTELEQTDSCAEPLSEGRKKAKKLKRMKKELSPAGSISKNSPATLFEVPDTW
Chain of UniProt Q86YH6 (Q86YH6 whole entry, looked up): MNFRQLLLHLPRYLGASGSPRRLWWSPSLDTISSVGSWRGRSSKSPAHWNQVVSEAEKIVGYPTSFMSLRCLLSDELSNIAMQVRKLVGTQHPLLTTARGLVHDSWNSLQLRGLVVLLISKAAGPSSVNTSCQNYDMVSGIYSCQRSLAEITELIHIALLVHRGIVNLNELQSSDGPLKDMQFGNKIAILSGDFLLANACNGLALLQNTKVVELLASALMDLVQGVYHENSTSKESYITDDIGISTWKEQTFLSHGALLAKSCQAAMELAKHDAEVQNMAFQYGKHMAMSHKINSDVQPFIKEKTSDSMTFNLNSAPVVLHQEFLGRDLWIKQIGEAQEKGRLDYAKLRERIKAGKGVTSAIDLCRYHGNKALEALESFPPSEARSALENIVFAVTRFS
Chain of UniProt Q9NR12 (Q9NR12 whole entry, looked up): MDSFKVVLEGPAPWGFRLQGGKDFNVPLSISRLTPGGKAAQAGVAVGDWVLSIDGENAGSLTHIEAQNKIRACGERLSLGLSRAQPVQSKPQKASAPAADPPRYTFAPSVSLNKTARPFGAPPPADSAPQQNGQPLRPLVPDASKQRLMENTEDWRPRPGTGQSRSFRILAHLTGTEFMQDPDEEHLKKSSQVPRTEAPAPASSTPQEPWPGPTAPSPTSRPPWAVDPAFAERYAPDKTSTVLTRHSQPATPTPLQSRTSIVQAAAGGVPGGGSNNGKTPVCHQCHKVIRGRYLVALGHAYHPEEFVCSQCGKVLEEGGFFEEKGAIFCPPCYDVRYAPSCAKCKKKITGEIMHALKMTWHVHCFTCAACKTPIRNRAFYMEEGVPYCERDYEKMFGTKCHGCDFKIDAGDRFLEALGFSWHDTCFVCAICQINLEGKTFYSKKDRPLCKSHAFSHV
Chain of UniProt P11216 (P11216 whole entry, looked up): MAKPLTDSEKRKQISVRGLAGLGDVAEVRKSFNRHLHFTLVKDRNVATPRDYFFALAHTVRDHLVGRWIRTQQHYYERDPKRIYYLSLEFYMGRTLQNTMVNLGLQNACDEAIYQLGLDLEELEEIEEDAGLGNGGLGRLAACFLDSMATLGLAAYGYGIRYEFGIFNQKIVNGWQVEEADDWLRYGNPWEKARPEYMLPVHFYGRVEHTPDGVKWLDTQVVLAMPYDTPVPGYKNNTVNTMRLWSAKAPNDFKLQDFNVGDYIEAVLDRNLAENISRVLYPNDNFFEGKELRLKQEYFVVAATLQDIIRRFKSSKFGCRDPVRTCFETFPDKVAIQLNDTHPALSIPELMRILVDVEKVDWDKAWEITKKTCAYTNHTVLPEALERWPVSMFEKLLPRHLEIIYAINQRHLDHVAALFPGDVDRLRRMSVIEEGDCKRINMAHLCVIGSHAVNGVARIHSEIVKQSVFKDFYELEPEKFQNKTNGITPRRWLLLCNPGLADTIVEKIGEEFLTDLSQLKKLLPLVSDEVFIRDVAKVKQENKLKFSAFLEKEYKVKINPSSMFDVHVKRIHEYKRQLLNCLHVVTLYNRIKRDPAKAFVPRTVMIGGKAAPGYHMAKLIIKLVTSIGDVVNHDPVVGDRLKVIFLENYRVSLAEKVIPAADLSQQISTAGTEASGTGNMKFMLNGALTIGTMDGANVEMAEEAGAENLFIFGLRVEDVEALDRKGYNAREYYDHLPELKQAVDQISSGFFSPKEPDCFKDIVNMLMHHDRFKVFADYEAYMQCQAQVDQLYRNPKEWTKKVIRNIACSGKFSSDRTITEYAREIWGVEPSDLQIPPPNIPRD
Chain of UniProt P28340 (P28340 whole entry, looked up): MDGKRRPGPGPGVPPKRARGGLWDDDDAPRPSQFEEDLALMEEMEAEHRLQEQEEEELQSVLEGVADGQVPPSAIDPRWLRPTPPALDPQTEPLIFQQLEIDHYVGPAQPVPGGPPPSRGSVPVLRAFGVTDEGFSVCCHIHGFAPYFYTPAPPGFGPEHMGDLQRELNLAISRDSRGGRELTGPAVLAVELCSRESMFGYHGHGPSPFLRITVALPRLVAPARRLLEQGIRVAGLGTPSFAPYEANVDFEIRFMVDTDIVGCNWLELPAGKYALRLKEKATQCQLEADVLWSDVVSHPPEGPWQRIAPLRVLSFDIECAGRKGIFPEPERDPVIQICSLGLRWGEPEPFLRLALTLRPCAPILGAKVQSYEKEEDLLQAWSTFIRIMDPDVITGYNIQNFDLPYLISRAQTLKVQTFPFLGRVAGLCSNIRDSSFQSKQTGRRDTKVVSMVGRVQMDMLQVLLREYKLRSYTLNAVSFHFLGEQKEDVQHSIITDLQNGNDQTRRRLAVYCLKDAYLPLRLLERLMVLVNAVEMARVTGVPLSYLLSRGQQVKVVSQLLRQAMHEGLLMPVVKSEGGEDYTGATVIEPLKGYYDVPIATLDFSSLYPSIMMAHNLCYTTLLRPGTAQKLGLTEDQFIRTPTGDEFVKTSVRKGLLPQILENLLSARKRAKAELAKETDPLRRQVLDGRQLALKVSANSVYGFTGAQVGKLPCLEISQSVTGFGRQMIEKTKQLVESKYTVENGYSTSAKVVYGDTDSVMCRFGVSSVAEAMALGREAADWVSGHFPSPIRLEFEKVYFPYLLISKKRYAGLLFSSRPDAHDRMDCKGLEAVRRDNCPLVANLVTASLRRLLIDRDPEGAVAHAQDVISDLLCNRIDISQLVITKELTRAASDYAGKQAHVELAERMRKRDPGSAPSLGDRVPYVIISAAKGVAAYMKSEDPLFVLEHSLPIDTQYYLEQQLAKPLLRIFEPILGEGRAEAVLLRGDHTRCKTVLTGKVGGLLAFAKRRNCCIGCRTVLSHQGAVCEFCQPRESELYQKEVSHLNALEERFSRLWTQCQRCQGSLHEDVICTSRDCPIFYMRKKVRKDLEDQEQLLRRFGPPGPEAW
Chain of UniProt Q9Y3C6 (Q9Y3C6 whole entry, looked up): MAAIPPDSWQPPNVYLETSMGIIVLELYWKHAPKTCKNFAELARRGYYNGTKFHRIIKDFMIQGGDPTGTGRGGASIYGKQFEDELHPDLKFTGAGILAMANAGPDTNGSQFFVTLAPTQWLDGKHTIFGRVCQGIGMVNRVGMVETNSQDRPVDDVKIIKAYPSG
Chain of UniProt Q15008 (Q15008 whole entry, looked up): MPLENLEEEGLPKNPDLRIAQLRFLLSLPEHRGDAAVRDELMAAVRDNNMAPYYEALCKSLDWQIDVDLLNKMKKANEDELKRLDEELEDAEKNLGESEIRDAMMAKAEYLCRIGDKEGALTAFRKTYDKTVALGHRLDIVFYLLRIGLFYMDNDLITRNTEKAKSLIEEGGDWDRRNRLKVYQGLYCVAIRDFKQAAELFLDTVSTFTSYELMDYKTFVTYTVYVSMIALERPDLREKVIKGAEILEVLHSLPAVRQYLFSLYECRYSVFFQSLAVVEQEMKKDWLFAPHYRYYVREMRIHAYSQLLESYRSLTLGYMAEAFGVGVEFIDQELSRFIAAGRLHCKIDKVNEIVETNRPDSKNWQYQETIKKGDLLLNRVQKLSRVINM
Chain of UniProt P07205 (P07205 whole entry, looked up): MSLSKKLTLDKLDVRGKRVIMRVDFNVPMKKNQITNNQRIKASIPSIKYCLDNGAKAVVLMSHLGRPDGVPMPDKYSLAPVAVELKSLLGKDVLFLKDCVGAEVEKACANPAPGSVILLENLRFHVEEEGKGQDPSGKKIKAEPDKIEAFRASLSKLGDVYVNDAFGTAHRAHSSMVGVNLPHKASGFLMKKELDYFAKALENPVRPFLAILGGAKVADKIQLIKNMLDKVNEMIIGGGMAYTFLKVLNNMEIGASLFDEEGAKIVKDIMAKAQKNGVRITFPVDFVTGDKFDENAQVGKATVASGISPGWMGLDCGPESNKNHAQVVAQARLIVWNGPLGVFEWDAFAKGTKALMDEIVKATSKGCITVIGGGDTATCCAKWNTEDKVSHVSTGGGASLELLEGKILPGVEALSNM

log2 fold change, inactive:
PARN (UniProt O95453) 0.024
PEF1 (UniProt Q9UBV8) 0.06
POLD1 (UniProt P28340) 0.016
PARG (UniProt Q86W56) 0.022
PRMT7 (UniProt Q9NVM4) 0.01
PDLIM7 (UniProt Q9NR12) -0.002
POLD3 (UniProt Q15054) 0.048
POLR2A (UniProt P24928) -0.026
PLD3 (UniProt Q8IV08) -0.009
PPIL1 (UniProt Q9Y3C6) -0.01
PPP2R5A (UniProt Q15172) -0.049
PPOX (UniProt P50336) 0.019
PLBD2 (UniProt Q8NHP8) 0.015
PRKAR2B (UniProt P31323) 0.026
PJA2 (UniProt O43164) -0.018
PCBP1 (UniProt Q15365) 0.047
PGK2 (UniProt P07205) -0.033
PSMD6 (UniProt Q15008) 0.047
POLR2K (UniProt P53803) -0.065
PSMD9 (UniProt O00233) -0.03
PDSS2 (UniProt Q86YH6) -0.118
PYGL (UniProt P06737) -0.022
PYGB (UniProt P11216) -0.04
PDE12 (UniProt Q6L8Q7) -0.007

Source: the supplement of paper PMC10849652
